In PubChem BioAssay (NCATS):
Inconclusive results are not listed. The source made the active and inactive calls. Unless noted, calls come from the whole dose curve; as a rule, active = well fitted curve in the direction sought with a large enough effect; inconclusive = small, poorly fitted or top-dose-only effect, or another doubt; inactive = no such curve, though single readings can be large; an effect the other way counts as inactive or inconclusive.

Columns and labels:
[1] = qHTS to identify inhibitors of the type 1 interferon - major histocompatibility complex class I in skeletal muscle: primary screen against the NCATS Pharmaceutical Collection (AID 1347407);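 note: luminescence of HiBiT knocked into endogenous HLA-B as interferon-induced MHC class I level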
Outline: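 Immortalized human myoblasts (C25cl48) with HiBiT knocked into endogenous HLA-B*08:01 were stimulated with 4 ng/ml IFN-beta and treated with compounds (8-point, 1:5, top 46 uM final) for 24 h at 37 C; HiBiT lytic luminescence read.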

[2] = molecular target: Protein phosphatase 1D (Homo sapiens) (UniProt O15297); experiment: RapidFire Mass Spectrometry qHTS Assay for Modulators of WT P53-Induced Phosphatase 1 (WIP1) (AID 1347424); note: series mostly up to about 63 µM
Chain of Protein phosphatase 1D (Homo sapiens) (O15297 whole entry, looked up): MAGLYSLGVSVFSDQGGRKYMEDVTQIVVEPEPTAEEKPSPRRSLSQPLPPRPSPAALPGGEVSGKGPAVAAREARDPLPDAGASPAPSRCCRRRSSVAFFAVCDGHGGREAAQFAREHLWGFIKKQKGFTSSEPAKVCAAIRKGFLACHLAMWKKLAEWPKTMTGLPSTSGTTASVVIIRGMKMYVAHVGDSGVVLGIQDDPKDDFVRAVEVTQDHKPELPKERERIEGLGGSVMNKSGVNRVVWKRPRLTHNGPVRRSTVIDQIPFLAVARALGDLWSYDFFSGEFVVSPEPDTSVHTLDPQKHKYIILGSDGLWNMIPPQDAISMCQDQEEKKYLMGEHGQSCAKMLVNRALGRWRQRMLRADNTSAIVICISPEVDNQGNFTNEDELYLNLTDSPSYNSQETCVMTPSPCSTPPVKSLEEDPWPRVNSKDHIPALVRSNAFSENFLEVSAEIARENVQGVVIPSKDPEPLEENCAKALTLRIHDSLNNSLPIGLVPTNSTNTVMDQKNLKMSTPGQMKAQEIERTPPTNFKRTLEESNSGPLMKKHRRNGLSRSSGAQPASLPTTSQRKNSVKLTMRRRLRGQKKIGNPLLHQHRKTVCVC
Outline: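 RapidFire MS readout of dephosphorylated VEPPL-S-QETFS product, with 1 uM isotope-labelled peptide standard. Reaction: 10 nM WIP1, 2 uM phosphopeptide substrate, 5 min, room temperature, after 1 h compound preincubation; stopped with 0.5% formic acid.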

[3] = molecular target: Protein phosphatase 1D (Homo sapiens) (UniProt O15297); experiment: Rhodamine-PBP qHTS Assay for Modulators of WT P53-Induced Phosphatase 1 (WIP1) (AID 1347425)
Outline: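 The read-out is the change in Rhodamine-PBP fluorescence (f1 - f0, ex 525/em 598 nm) as Pi is released, read each minute for 11 min. Final reaction: 5 nM WIP1, 10 uM phosphopeptide VEPPL-pS-QETFS, 10 uM Rh-PBP, 50 mM Tris-HCl pH 7.5, 30 mM MgCl2. Compound was preincubated with enzyme for 1 hour at room temperature.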

[4] = Primary qHTS for inhibitors of SARS-S pseudo-typed particle cell entry (AID 1479145; calls by dose curve; note: nearly all actives have a fitted effect of over 45% in size)
[5] = Primary qHTS for Huh7 cytotoxicity: counterscreen for inhibitors of MERS-S pseudotyped particle cell entry (AID 1479147; calls by dose curve)
[6] = Primary qHTS for inhibitors of MERS-S pseudo-typed particle cell entry (AID 1479149; calls by dose curve; note: nearly all actives have a fitted effect of over 60% in size)
[7] = Primary qHTS for Vero E6 cytotoxicity: counterscreen for inhibitors of SARS-S pseudo-typed particle cell entry (AID 1479150; calls by dose curve)
[8] = Primary qHTS for inhibitors of La Crosse Virus (LACV) - induced cell death in SH-SY5Y cells (AID 1508616);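 note: top concentration of the series differs between compounds; higher means more rescue of cells from virus-induced death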
Outline: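 SH-SY5Y, 6000 cells/well; cpd via pin tool in DMSO; LACV 0.01 MOI; 6 d 37C 5% CO2; ATPLite, 5 min RT; luminescence normalized to ±virus DMSO controls.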

Measured: Potency

CC1=C2[C@H]3OC(=O)[C@@H](C)[C@@H]3CC[C@@]2(C)C=CC1=O
inactive: all assays above

Clc1ccc(C(OCCN2CCCCC2)c2ccccc2)cc1 (configuration not stated)
not listed: [4] | [6]
inactive: all other assays above

CC(CC(C(N)=O)(c1ccccc1)c1ccccc1)N(C)C (configuration not stated)
inactive: all assays above

CC(Cc1ccccc1)NCCCCl (configuration not stated)
not listed: [4]
inactive: all other assays above

CC[C@H]1C[C@H]2[C@@H]3CCC4=CC(=O)CC[C@@H]4[C@H]3CC[C@]2(C)[C@H]1O
not listed: [4] | [6]
inactive: all other assays above

O=C(O)Cc1ccccc1
inactive: all assays above

C=CCN1CC[C@]23CCCC[C@H]2[C@H]1Cc1ccc(O)cc13
not listed: [6]
inactive: all other assays above

O=C(CCCN1CCC(n2c(=O)[nH]c3ccccc32)CC1)c1ccc(F)cc1
not listed: [4] | [6]
inactive: all other assays above

COP(=O)(OC)OC=C(Cl)Cl
inactive: all assays above

CCOC(=O)C1(c2ccccc2)CCN(CCc2ccc(N)cc2)CC1
inactive: all assays above

COc1ccc(CN2CCNCC2)c(OC)c1OC
inactive: all assays above

O=C(NC(=O)c1c(F)cccc1F)Nc1cc(Cl)c(OC(F)(F)C(F)C(F)(F)F)cc1Cl (configuration not stated)
not listed: [4] | [6]
inactive: all other assays above

Cc1ccc(N=CN(C)C=Nc2ccc(C)cc2C)c(C)c1
inactive: all assays above

CCOC(=O)c1ncn2c1CN(C)C(=O)c1c(I)cccc1-2
not listed: [4] | [6]
inactive: all other assays above

CCCCC1C(=O)NC(=O)N(C2CCCCC2)C1=O (configuration not stated)
inactive: all assays above

O=C(CCCCl)c1ccc(F)cc1
inactive: [1] | [2] | [3] | [8]

CC(C)(O)C(Cl)(Cl)Cl
inactive: all assays above

Cc1nnc2n1-c1sc(CCC(=O)N3CCOCC3)cc1C(c1ccccc1Cl)=NC2
inactive: all assays above

CCCC[N+]1(C)[C@@H]2CC(OC(=O)[C@H](CO)c3ccccc3)C[C@H]1[C@@H]1O[C@@H]12 (some centres not stated)
inactive: all assays above

CCC(=O)C(CCN(C)C)(c1ccccc1)c1ccccc1
not listed: [4] | [6]
inactive: all other assays above

CC(C)C(Br)C(=O)NC(N)=O (configuration not stated)
not listed: [4] | [8]
inactive: all other assays above

CCN(CC)Cc1nccn1-c1ccc([N+](=O)[O-])cc1C(=O)c1ccccc1Cl
not listed: [4]
inactive: all other assays above

CC(C(O)c1ccccc1)N(C)C/C=C/c1ccccc1 (configuration not stated)
inactive: [1] | [2] | [3] | [5] | [7]

COP(=O)(OC)C(O)C(Cl)(Cl)Cl (configuration not stated)
inactive: all assays above

CC(Cc1ccccc1)NCc1ccccc1Cl (configuration not stated)
inactive: all assays above

O=c1n(Cl)c(=O)n(Cl)c(=O)n1Cl
not listed: [6] | [8]
inactive: all other assays above

CC1COC2(c3ccccc3Cl)c3cc(Cl)ccc3NC(=O)CN12 (configuration not stated)
inactive: all assays above

N#Cc1nn(-c2c(Cl)cc(C(F)(F)F)cc2Cl)c(N)c1S(=O)C(F)(F)F (configuration not stated)
not listed: [6]
inactive: all other assays above
